Percent Effect data for eleven compounds are collected here from ChEMBL document CHEMBL3988442, “University of Dundee, Small-Polar-MMV Screening Library” (2021).

Set-up in all cases: scale not given: direction of the effect not stated beside the values
Experiment [1] addresses Protein translocase subunit SecA (Escherichia coli (strain K12)) (UniProt P10408). Put plainly: Assay to Identify E. coli SecA ATPase Inhibitors. In kind it is functional. Particulars: 30 µM.
The target in experiment [2] is T1, Ubiquitin-activating enzyme e1, putative (Leishmania donovani (strain BPK282A1)) (UniProt E9BSI1).
T1 sequence (whole entry): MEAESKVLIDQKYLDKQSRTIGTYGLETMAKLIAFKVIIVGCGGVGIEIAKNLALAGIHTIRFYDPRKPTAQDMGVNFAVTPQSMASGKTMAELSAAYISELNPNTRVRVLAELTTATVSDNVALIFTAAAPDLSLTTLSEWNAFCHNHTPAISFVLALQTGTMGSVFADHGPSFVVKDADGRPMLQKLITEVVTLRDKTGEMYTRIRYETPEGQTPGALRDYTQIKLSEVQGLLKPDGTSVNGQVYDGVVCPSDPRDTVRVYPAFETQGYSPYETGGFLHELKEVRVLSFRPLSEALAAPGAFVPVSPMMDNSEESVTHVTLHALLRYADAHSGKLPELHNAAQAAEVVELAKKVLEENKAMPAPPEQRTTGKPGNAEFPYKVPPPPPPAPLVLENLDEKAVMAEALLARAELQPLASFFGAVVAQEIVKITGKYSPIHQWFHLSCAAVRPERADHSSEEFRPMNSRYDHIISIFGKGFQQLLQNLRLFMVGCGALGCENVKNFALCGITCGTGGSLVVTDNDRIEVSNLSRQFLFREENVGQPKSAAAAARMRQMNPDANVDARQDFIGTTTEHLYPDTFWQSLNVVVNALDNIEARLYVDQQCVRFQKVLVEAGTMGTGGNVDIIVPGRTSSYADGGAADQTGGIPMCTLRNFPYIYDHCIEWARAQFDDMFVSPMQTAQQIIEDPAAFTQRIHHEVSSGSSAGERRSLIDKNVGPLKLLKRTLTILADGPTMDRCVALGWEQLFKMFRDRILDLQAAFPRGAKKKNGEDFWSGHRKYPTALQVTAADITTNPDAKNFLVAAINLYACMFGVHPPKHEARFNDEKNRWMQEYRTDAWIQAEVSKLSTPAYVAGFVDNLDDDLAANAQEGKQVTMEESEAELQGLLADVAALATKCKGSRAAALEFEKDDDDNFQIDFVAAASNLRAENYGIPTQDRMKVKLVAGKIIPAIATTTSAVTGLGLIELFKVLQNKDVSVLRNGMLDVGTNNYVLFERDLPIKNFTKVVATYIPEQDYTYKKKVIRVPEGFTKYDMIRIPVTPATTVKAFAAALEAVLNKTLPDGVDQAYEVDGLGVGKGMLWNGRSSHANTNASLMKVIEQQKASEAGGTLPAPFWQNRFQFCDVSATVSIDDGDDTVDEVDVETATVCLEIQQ
Put plainly: Leishmania donovani Ubiquitin Activating Enzyme (LdE1). Format: functional. Particulars: 30 µM.

The target of experiment [3] is AMP-activated protein kinase, AMPK (Homo sapiens) (UniProt P54646+O43741+P54619+Q9UGJ0+Q9Y478+Q13131+Q9UGI9). Put plainly: AMP-dependent Kinase enzyme assay. An in vitro enzyme assay that detects ADP turnover that is directly proportional to AMPK activity. This uses naive AMPK that is activated during the assay with MK-8722. Format: functional. The following applies: 30 µM.

The target of experiment [4] is Sialic acid-binding Ig-like lectin 9 (Homo sapiens) (UniProt Q9Y336). Put plainly: Hs-Siglec9 ALPHAscreen SOP 20170721. Particulars: 10 µM.
Sialic acid-binding Ig-like lectin 9 (Homo sapiens), sequence (Q9Y336 whole entry): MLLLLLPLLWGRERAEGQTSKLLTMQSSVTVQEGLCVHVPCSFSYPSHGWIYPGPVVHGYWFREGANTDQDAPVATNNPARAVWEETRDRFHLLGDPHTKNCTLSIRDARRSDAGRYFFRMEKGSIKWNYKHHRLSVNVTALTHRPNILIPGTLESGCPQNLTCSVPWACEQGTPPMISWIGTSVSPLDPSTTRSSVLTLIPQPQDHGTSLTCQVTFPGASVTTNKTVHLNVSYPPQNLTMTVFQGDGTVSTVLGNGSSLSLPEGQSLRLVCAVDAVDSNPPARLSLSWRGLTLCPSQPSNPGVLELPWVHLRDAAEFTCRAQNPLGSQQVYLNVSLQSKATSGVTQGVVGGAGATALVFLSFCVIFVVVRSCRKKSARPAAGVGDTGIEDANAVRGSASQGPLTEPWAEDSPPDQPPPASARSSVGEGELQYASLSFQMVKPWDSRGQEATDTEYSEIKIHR
In the next experiment the test system is Trypanosoma cruzi. Put plainly: Trypanosoma cruzi phosphomannomutase and mannose-1-phosphate guanylyltransferase assay. In kind it is functional. The following applies: 10 µM.
The target in experiment [5] is T2, Arginase-2, mitochondrial (Homo sapiens) (UniProt P78540).
T2 sequence (whole entry): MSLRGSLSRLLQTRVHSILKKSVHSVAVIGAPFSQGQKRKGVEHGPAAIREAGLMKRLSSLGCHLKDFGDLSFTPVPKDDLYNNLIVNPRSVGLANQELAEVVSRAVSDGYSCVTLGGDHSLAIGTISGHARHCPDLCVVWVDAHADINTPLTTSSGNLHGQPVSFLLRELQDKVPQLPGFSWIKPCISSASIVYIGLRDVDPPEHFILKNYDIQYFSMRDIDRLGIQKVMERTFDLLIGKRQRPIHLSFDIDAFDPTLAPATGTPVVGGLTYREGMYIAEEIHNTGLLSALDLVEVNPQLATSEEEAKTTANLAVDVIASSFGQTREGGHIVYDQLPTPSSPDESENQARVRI
Put plainly: in vitro enzyme assay to detect the production of urea directly proportional to the activity of Arginase II. Also: in the data most compounds retested in dose-response had high values. In kind it is functional. Particulars: 33.3 µM.

For experiment [6], the target named is T3, Proteasome subunit beta (Trypanosoma cruzi) (UniProt O96673).
T3 sequence (whole entry): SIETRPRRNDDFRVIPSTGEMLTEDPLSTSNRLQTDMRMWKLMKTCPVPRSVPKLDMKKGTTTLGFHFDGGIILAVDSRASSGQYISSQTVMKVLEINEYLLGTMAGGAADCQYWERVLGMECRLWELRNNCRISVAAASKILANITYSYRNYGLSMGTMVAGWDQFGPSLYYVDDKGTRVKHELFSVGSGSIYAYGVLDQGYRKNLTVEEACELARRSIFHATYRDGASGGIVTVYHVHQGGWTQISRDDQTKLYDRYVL
Put plainly: Trypanosoma cruzi proteasome chymotrypsin-like activity (TcProtChymo) assay. Also: in the data most compounds retested in dose-response had high values. Format: functional. Particulars: 9.37 µM.

For another experiment, the species on record is Homo sapiens. Nature of the experiment: To identify inhibition of the IFN signalling (Jak-Stat) pathway via expression of an eGFP reporter gene under the control of an IFN-stimulated response element (ISRE) containing MxA promoter. In kind it is functional. Particulars: 30 µM. In general terms: In a reporter assay the amount or activity of a reporter protein is the signal.

Experiment [7] deals with T4, Tyrosyl-tRNA synthetase, putative (Trypanosoma cruzi (strain CL Brener)) (UniProt Q4DSP6).
T4 sequence (whole entry): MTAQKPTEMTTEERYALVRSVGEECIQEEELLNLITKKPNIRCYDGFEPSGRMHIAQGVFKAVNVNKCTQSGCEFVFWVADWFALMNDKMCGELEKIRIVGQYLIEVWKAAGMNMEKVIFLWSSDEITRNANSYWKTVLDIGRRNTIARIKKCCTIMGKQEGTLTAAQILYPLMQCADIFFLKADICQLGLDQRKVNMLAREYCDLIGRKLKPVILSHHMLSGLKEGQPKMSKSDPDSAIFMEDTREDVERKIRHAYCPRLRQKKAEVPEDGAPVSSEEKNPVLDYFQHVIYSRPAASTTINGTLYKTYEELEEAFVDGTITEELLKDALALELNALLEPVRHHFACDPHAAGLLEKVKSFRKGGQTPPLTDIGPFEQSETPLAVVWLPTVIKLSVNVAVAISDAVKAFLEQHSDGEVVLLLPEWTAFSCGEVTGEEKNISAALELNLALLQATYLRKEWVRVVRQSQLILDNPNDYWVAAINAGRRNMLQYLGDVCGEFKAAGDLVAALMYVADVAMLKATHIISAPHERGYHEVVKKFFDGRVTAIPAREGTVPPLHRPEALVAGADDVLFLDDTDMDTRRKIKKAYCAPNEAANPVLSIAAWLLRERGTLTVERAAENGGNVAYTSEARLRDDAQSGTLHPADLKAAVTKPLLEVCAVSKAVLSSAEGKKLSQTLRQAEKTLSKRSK
Put plainly: Trypanosoma cruzi tyrosyl tRNA synthetase (TcYRS) _High Tyrosine SOP. Also: in the data most compounds retested in dose-response had high values. In kind it is functional. Particulars: 30 µM.

Experiment [8] has as its target T4, Tyrosyl-tRNA synthetase, putative (Trypanosoma cruzi (strain CL Brener)). Put plainly: Trypanosoma cruzi tyrosyl tRNA synthetase (TcYRS) SOP. In kind it is functional. Particulars: 30 µM.
Experiment [9] has as its target Chromo domain-containing protein 1 (Saccharomyces cerevisiae (strain ATCC 204508 / S288c) (Baker's yeast)) (UniProt P32657). Put plainly: ScCHD-1 Enzyme Inhibition Assay. Also: in the data most compounds retested in dose-response had high values. In kind it is functional. The following applies: 30 µM.

For some of these results: Results with a measured potency or affinity are listed apart.

Chromo domain-containing protein 1 (Saccharomyces cerevisiae (strain ATCC 204508 / S288c) (Baker's yeast)), sequence (P32657 whole entry, the tested form may be a part): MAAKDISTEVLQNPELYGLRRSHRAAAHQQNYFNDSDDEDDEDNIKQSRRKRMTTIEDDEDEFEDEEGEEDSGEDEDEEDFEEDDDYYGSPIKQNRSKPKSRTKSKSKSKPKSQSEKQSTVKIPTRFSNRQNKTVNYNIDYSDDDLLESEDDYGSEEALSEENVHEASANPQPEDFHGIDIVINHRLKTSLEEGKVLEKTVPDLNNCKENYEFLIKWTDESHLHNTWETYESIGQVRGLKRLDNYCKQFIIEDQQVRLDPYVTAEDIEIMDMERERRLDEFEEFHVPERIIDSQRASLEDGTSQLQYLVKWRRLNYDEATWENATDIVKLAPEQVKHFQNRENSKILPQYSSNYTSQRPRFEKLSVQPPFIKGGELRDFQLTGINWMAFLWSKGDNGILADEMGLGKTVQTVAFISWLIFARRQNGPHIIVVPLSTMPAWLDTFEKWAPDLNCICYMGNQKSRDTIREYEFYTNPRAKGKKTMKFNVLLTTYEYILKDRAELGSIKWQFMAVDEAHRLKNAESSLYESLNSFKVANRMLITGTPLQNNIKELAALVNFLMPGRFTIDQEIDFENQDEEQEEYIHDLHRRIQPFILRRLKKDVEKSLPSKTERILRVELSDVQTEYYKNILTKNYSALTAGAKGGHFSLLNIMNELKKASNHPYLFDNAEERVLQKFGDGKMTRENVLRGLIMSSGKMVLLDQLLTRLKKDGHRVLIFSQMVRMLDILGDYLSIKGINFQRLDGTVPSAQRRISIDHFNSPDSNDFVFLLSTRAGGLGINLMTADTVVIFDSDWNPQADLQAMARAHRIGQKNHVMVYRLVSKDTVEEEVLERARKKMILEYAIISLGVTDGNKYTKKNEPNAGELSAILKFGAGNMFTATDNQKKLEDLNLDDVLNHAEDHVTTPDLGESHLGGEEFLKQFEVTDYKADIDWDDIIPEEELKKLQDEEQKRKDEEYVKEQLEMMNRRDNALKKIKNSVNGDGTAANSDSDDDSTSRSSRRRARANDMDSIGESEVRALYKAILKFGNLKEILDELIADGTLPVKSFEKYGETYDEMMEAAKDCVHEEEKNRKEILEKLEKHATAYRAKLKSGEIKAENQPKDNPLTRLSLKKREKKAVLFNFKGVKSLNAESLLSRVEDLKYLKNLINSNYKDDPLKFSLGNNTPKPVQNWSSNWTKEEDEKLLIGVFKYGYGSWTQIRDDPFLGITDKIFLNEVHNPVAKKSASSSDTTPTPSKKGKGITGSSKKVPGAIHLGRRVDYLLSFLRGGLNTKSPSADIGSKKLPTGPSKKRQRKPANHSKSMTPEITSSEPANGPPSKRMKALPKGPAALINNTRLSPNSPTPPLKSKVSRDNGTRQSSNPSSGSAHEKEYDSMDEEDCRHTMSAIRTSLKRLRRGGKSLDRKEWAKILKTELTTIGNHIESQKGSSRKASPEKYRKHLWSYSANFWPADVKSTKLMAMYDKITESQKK
Protein translocase subunit SecA (Escherichia coli (strain K12)), sequence (P10408 whole entry): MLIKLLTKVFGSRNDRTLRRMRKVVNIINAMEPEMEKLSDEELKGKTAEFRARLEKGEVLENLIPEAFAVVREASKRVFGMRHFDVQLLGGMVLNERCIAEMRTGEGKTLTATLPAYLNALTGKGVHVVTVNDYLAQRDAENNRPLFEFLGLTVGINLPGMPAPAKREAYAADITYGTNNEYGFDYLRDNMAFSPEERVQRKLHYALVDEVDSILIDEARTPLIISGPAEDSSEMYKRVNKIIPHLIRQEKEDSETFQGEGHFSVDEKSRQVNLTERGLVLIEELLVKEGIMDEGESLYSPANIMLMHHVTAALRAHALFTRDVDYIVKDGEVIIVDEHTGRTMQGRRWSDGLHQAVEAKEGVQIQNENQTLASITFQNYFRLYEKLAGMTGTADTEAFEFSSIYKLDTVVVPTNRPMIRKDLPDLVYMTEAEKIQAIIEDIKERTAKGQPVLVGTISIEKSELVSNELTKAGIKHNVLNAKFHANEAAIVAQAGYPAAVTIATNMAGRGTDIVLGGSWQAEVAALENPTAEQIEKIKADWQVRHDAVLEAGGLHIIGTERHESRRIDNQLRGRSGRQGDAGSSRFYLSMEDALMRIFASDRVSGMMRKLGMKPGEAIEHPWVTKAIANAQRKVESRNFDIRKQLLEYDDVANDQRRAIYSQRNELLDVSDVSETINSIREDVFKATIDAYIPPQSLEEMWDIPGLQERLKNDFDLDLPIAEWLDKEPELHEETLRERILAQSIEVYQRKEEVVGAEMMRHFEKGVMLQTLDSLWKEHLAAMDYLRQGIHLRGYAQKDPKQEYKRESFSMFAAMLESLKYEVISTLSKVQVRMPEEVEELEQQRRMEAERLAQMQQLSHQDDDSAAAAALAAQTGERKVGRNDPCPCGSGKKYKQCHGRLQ

For the compound `CCN(CC)C(=O)CN(C)C1CCc2ccccc21` (stereo unspecified), the Percent Effect was -0.321% in experiment [1]; 18.4% in experiment [2]; -0.859% in [3]; -2.93% in experiment [4]; 3.57% with Trypanosoma cruzi; 3.83% in [5]. Also, the Percent Effect in [6] was 18.7%; in the experiment listed under Homo sapiens it was 11.3%; in experiment [7] it was 8.33%; in experiment [8] it was 21.9%; in [9] it was -9.79%.
Regarding `CC(C)NC(=O)c1ccc2c(c1)nc1n2CCN(C(C)C)C1`, the Percent Effect in [1] was -0.173%; in experiment [2], 4%; in [3] it was 2.97%; in experiment [4] it was 4.16%; in the experiment on Trypanosoma cruzi, -5.11%; in experiment [5], -13.2%. Moreover, the Percent Effect is 19.2% in experiment [6]; -1.16% in the experiment filed under Homo sapiens; 6.35% in experiment [7]; 7.69% in experiment [8]; -10.7% in experiment [9].
Take `CC(NC(=O)NCCCc1n[nH]c(N)c1C#N)c1ccccc1` (stereo unspecified): the Percent Effect in experiment [1] was -5.52%; in experiment [2] it was 22.8%; in experiment [3], 48.4%; in [4], -3.62%; with Trypanosoma cruzi, 3.68%; in experiment [5] it was -11.8%. Besides, the Percent Effect in experiment [6] is 14.8%; in the experiment filed under Homo sapiens, 7.81%; in [7], 6.4%; in experiment [8] it was 24.1%; in [9], -5.91%.
As to `O=C(Nc1cc(F)ccc1OCC1CCCO1)c1ccc(O)nc1` (stereo unspecified), the Percent Effect was -4.33% in experiment [1]; 7.79% in experiment [2]; 8.03% in experiment [3]; -2.88% in [4]; 8.91% with Trypanosoma cruzi; -14.5% in [5]. For the same compound, the Percent Effect in experiment [6] was 11.4%; in the experiment listed under Homo sapiens, -5.06%; in [7] it was 3.81%; in experiment [8] it was 14.1%; in experiment [9], -22.2%.
Turning to `Cc1ccc(OCCNC(=O)C(C)n2cncn2)cc1` (stereo unspecified), the Percent Effect in experiment [1] is -1.61%; in experiment [2], 15.2%; in experiment [3], 7.61%; in experiment [4], -6.9%; in the experiment with Trypanosoma cruzi it was -9.91%; in experiment [5] it was 0.38%. In addition, the Percent Effect in experiment [6] is 11.1%; in the experiment filed under Homo sapiens, 35.3%; in [7], -1.48%; in experiment [8] it was 3.8%; in experiment [9], -3.56%.
`O=C(CCc1ccc(=O)[nH]n1)N1CCCC(COc2ccc(F)cc2)C1` (stereo unspecified): the Percent Effect in experiment [1] is -2.1%; in [2] it was 1.39%; in [3], -1.82%; in experiment [4] it was -3.84%; with Trypanosoma cruzi it was 1.85%; in experiment [5] it was 2.65%. Besides, the Percent Effect in [6] is 16.3%; in the experiment listed under Homo sapiens, 5.9%; in [7] it was 6.32%; in experiment [8] it was 12.8%; in experiment [9], -1.89%.
In the case of `Cc1nc(C)n(CC2CN(c3nnc(C)c(C)c3C#N)CCO2)n1` (stereo unspecified), the Percent Effect was -5.18% in [1]; 7.89% in [2]; 1.44% in experiment [3]; 6.73% in experiment [4]; 1.13% with Trypanosoma cruzi; 2.68% in experiment [5]. Also, the Percent Effect in [6] came out at 8.52%; in the experiment filed under Homo sapiens, 1.18%; in [7], 7.35%; in experiment [8], 12.2%; in experiment [9] it was 0.234%.
On to `NC(=O)c1ccc(S(=O)(=O)NC2CCN(Cc3ccccc3)C2=O)cc1` (stereo unspecified), for which the Percent Effect in [1] was -3.79%; in experiment [2] it was 17.7%; in experiment [3] it was 9.8%; in experiment [4], 5.49%; in the experiment with Trypanosoma cruzi, 0.472%; in [5], -3.42%. In addition, the Percent Effect in [6] is 0.901%; in the experiment filed under Homo sapiens, 2.7%; in experiment [7], 5.42%; in [8], 11.4%; in [9], -6.86%.
`CC(NC(=O)C1=NN(C)C(=O)CC1)c1ccc(Cl)cc1Cl` (stereo unspecified): the Percent Effect in [1] was -2.53%; in experiment [2], 16.4%; in [3] it was 8.07%; in [4] it was 9.9%; in the experiment on Trypanosoma cruzi, 2.74%; in experiment [5] it was 8.64%. For the same compound, the Percent Effect was 11.9% in experiment [6]; 16.3% in the experiment filed under Homo sapiens; 2.15% in experiment [7]; 20% in [8]; -7.04% in [9].
With `Cc1cccc(-c2nc(CN(Cc3cccs3)CC3CCCO3)no2)c1` (stereo unspecified), the Percent Effect in [1] was -1.96%; in experiment [2], -51.9%; in experiment [3], 2.38%; in experiment [4] it was -0.778%; in the experiment on Trypanosoma cruzi it was 0.103%; in experiment [5], 4.95%. Moreover, the Percent Effect is 7.72% in [6]; 25.8% in the experiment listed under Homo sapiens; -7.29% in experiment [7]; -17.7% in experiment [8]; -15.2% in experiment [9].
For `Cc1ccc(CNC(=O)CCSCc2csc(C)n2)cn1`, the Percent Effect is -2.98% in experiment [1]; 17.7% in experiment [2]; -1.48% in [3]; -3.29% in experiment [4]; 1.42% in the experiment on Trypanosoma cruzi; 4.18% in experiment [5]. In addition, the Percent Effect in experiment [6] is 0.0819%; in the experiment listed under Homo sapiens, 8.57%; in [7], 0.493%; in experiment [8], 8.86%; in experiment [9], -3.92%.
